Laboratory results from PubChem BioAssay (NCI).
About 83,000 compounds went through this panel and 20% of them were active in at least one assay; those are over-represented in the sample as a whole.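 Step 1: grow cells in 96-well plates. Step 2: add test compound at a single concentration. Step 3: incubate 48 h. Step 4: record percent growth.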 The source made the active and inactive calls. The calls were made as follows: active = growth percent below 10; inactive = the rest.

Key:
Test in all cases: NCI-60 one-dose screen, 48 h (100 = growth as untreated, 0 = no growth, -100 = all killed)
Details in all cases: 10 µM unless noted
NCI-H23 lung = tested on: NCI-H23 lung
NCI-H226 lung = tested on: NCI-H226 lung
NCI-H322M lung = tested on: NCI-H322M lung
HOP-62 NSCLC = tested on: HOP-62 NSCLC
NCI-H460 lung = tested on: NCI-H460 lung
HOP-92 NSCLC = tested on: HOP-92 NSCLC
NCI-H522 lung = tested on: NCI-H522 lung
A549/ATCC NSCLC = tested on: A549/ATCC NSCLC
786-0 renal = tested on: 786-0 renal
COLO 205 colon = tested on: COLO 205 colon

Measured: growth

COc1cc2nc(-c3ccc(Cl)cc3)cc(OCCCN3CCOCC3)c2cc1OC
active: NCI-H226 lung -7.3%
inactive: NCI-H23 lung 73.3% | NCI-H322M lung 57.4% | HOP-62 NSCLC 60.1% | NCI-H460 lung 21.6% | HOP-92 NSCLC 19.3% | NCI-H522 lung 21.6% | A549/ATCC NSCLC 29.9% | 786-0 renal 67.5% | COLO 205 colon 25.7%

CCCCOc1ccc(/C=N/Nc2cc(C)nc3ccc(Br)cc23)cc1
inactive: NCI-H23 lung 74.9% | NCI-H226 lung 90.2% | NCI-H322M lung 76.9% | HOP-62 NSCLC 82.5% | HOP-92 NSCLC 68% | NCI-H522 lung 76.9% | A549/ATCC NSCLC 34.5%
active: NCI-H460 lung -34.6% | 786-0 renal -83.7% | COLO 205 colon -58.5%

Cn1cc(-c2csc(-c3c[nH]c4ccccc34)n2)c2ccnc(Cl)c21
inactive: NCI-H23 lung 86.9% | NCI-H226 lung 60.5% | NCI-H322M lung 88.9% | HOP-62 NSCLC 119% | NCI-H460 lung 74.2% | HOP-92 NSCLC 64% | NCI-H522 lung 52.5% | A549/ATCC NSCLC 59% | 786-0 renal 59.1% | COLO 205 colon 46.7%

COc1ccc(C/C(C)=C(/c2ccc(OCCCN(C)C)cc2)c2ccc(OC(C)=O)cc2)cc1
inactive: NCI-H23 lung 80.7% | NCI-H226 lung 98% | NCI-H322M lung 94.5% | HOP-62 NSCLC 83.2% | NCI-H460 lung 73.1% | HOP-92 NSCLC 64.5% | NCI-H522 lung 95.5% | A549/ATCC NSCLC 74.3% | 786-0 renal 63.2% | COLO 205 colon 50.1%

CC(=O)CCC(=O)OCc1cc(=O)c(O)co1
inactive: NCI-H23 lung 92.8% | NCI-H226 lung 109% | NCI-H322M lung 98.2% | HOP-62 NSCLC 105% | NCI-H460 lung 112% | HOP-92 NSCLC 105% | NCI-H522 lung 96% | A549/ATCC NSCLC 101% | 786-0 renal 99.8% | COLO 205 colon 125%

Cn1ccc2c1CC1CN(Cc3ccco3)C(=O)C1C2C(=O)O (configuration not stated)
inactive: NCI-H23 lung 94.3% | NCI-H226 lung 103% | NCI-H322M lung 99.3% | HOP-62 NSCLC 96.8% | NCI-H460 lung 102% | HOP-92 NSCLC 99.4% | NCI-H522 lung 92.3% | A549/ATCC NSCLC 98% | COLO 205 colon 117%

COc1ccc(C(=O)C2C(C#N)C(C#N)C3C=Cc4ccccc4N32)cc1 (configuration not stated)
active: NCI-H522 lung 0.174% | COLO 205 colon -5.52%
inactive: NCI-H23 lung 37.9% | NCI-H226 lung 77.6% | NCI-H322M lung 53.5% | HOP-62 NSCLC 30.1% | NCI-H460 lung 19.1% | HOP-92 NSCLC 84.1% | A549/ATCC NSCLC 29.9%

O=C(NO)c1ccc(-n2nc(-c3ccccc3)c3ccccc32)cc1
inactive: NCI-H23 lung 49.9% | NCI-H226 lung 56.4% | NCI-H322M lung 46.9% | HOP-62 NSCLC 29.7% | NCI-H460 lung 26.6% | HOP-92 NSCLC 62.9% | A549/ATCC NSCLC 41.7% | COLO 205 colon 49%
active: NCI-H522 lung 6.17%

CCNC(=O)Oc1ccc(/C(=C(\C)c2ccccc2)c2ccc(OCCN3CCCCC3)cc2)cc1
inactive: NCI-H23 lung 73.6% | NCI-H226 lung 92.2% | NCI-H322M lung 82.7% | HOP-62 NSCLC 59.4% | NCI-H460 lung 49.3% | HOP-92 NSCLC 73.4% | NCI-H522 lung 93.4% | A549/ATCC NSCLC 56% | 786-0 renal 16.4%
active: COLO 205 colon 6.41%

CN(C)CCC(=O)c1ccc([N+](=O)[O-])cc1
active: NCI-H522 lung -23%
inactive: NCI-H23 lung 109% | NCI-H226 lung 94.8% | NCI-H322M lung 104% | HOP-62 NSCLC 98.6% | NCI-H460 lung 107% | HOP-92 NSCLC 89.2% | A549/ATCC NSCLC 109% | COLO 205 colon 107%

O=c1[nH]nc(-c2ccccc2)c2sc3ncc(-c4ccc(Br)cc4)n3c12
inactive: NCI-H23 lung 61.6% | NCI-H226 lung 43.8% | NCI-H322M lung 72.3% | HOP-62 NSCLC 48.8% | NCI-H460 lung 33.8% | HOP-92 NSCLC 65.3% | A549/ATCC NSCLC 82.9% | 786-0 renal 53% | COLO 205 colon 37.2%
active: NCI-H522 lung -1.56%

CCN(CC)CCOc1ccc(NC(=O)C(C(C)C)N2C(=O)/C(=C/c3ccc(Br)cc3)SC2=S)cc1 (configuration not stated)
inactive: NCI-H23 lung 94.6% | NCI-H226 lung 90% | NCI-H322M lung 99.8% | HOP-62 NSCLC 104% | NCI-H460 lung 16.2% | HOP-92 NSCLC 78.8% | NCI-H522 lung 96.3% | A549/ATCC NSCLC 16.6% | COLO 205 colon 92.1%

Oc1c(Cl)cc(Cl)c(Cl)c1CNCCNCc1c(O)c(Cl)cc(Cl)c1Cl
inactive: NCI-H23 lung 24.7% | NCI-H226 lung 56.2% | NCI-H322M lung 21.8% | HOP-62 NSCLC 25% | NCI-H460 lung 13% | HOP-92 NSCLC 27.8% | NCI-H522 lung 14.9% | A549/ATCC NSCLC 13.4% | COLO 205 colon 13.3%

[O-][n+]1c(Cl)cc(Cl)c2ccccc21
inactive: NCI-H23 lung 102% | NCI-H226 lung 104% | NCI-H322M lung 115% | HOP-62 NSCLC 103% | NCI-H460 lung 108% | HOP-92 NSCLC 89.4% | NCI-H522 lung 104% | A549/ATCC NSCLC 91.9% | COLO 205 colon 107%

COc1ccc(C(=O)c2cc(OC)c(OC)c(OC)c2)cc1O
active: NCI-H460 lung 2.85%
inactive: NCI-H23 lung 27.7% | NCI-H226 lung 84.6% | NCI-H322M lung 43.7% | HOP-62 NSCLC 22.7% | HOP-92 NSCLC 51.5% | NCI-H522 lung 12.4% | A549/ATCC NSCLC 17.8% | COLO 205 colon 41.9%

OC(c1ccc(F)c(C(F)(F)F)c1)c1cnccc1NC1CCCCC1 (configuration not stated)
inactive: NCI-H23 lung 51.7% | NCI-H226 lung 78.1% | NCI-H322M lung 89.5% | HOP-62 NSCLC 85.8% | NCI-H460 lung 69.5% | HOP-92 NSCLC 40.2% | NCI-H522 lung 67.1% | A549/ATCC NSCLC 69.9% | 786-0 renal 63.6%
active: COLO 205 colon -60.8%

COc1cc(OC)cc(C(=O)C[n+]2cccc3cc[nH]c32)c1
inactive: NCI-H23 lung 94.7% | NCI-H226 lung 94.2% | NCI-H322M lung 93.1% | HOP-62 NSCLC 99.1% | NCI-H460 lung 101% | HOP-92 NSCLC 88.9% | NCI-H522 lung 93% | A549/ATCC NSCLC 97.6% | COLO 205 colon 107%

CCOC(=O)c1cc(C(=O)c2ccc(OC)c(OC)c2)n2c1ccc1ccccc12
inactive: NCI-H23 lung 86.2% | NCI-H226 lung 80.7% | NCI-H322M lung 101% | HOP-62 NSCLC 85% | NCI-H460 lung 99.2% | HOP-92 NSCLC 83.3% | NCI-H522 lung 86% | A549/ATCC NSCLC 98.3% | COLO 205 colon 112%

N#C/C(=C\c1ccc([N+](=O)[O-])s1)c1nc2cc(Cl)ccc2s1
active: NCI-H23 lung 2.73% | NCI-H226 lung -74.1% | NCI-H460 lung 6.38% | HOP-92 NSCLC -37.8% | NCI-H522 lung -35.9% | COLO 205 colon -26.6%
inactive: NCI-H322M lung 99.3% | HOP-62 NSCLC 12.6% | A549/ATCC NSCLC 25.1%

O=C(CCN1CCCC1)c1ccc([N+](=O)[O-])cc1
inactive: NCI-H23 lung 101% | NCI-H226 lung 99.1% | NCI-H322M lung 101% | HOP-62 NSCLC 98.2% | NCI-H460 lung 108% | HOP-92 NSCLC 109% | A549/ATCC NSCLC 101% | COLO 205 colon 107%
active: NCI-H522 lung 2.13%

Fc1ccc2c(-c3cncn3CCc3ccccc3)c[nH]c2c1
inactive: NCI-H23 lung 86.2% | NCI-H226 lung 75.9% | NCI-H322M lung 91.8% | HOP-62 NSCLC 87.4% | NCI-H460 lung 92.7% | HOP-92 NSCLC 65% | NCI-H522 lung 82% | A549/ATCC NSCLC 87% | COLO 205 colon 101%

COc1ccccc1/C(C)=N/NC(=O)CSc1nc2ccccc2c(=O)n1Cc1ccc(S(N)(=O)=O)cc1
inactive: NCI-H23 lung 96.7% | NCI-H226 lung 95.5% | NCI-H322M lung 90% | HOP-62 NSCLC 93.5% | NCI-H460 lung 100% | HOP-92 NSCLC 105% | NCI-H522 lung 82.1% | A549/ATCC NSCLC 95.2% | 786-0 renal 97.3% | COLO 205 colon 119%

Nc1ccccc1NC(=O)c1ccc(-n2nc(-c3ccccc3)c3ccccc32)cc1
inactive: NCI-H23 lung 89.1% | NCI-H226 lung 64.7% | NCI-H322M lung 83.5% | HOP-62 NSCLC 84.7% | NCI-H460 lung 79.3% | HOP-92 NSCLC 78.9% | NCI-H522 lung 25% | A549/ATCC NSCLC 74.5% | COLO 205 colon 117%

CCOC(=O)c1nc2c3ccccc3ccn2c1C(=O)OCC
inactive: NCI-H23 lung 96.9% | NCI-H226 lung 97.2% | NCI-H322M lung 95.1% | HOP-62 NSCLC 102% | NCI-H460 lung 118% | HOP-92 NSCLC 103% | NCI-H522 lung 88.3% | A549/ATCC NSCLC 103% | COLO 205 colon 109%

Brc1ccc2[nH]cc(-c3cncn3CCc3ccccc3)c2c1
inactive: NCI-H23 lung 37.9% | NCI-H226 lung 53.5% | NCI-H322M lung 74.3% | HOP-62 NSCLC 63.4% | NCI-H460 lung 66.5% | HOP-92 NSCLC 23.4% | NCI-H522 lung 51.1% | A549/ATCC NSCLC 56.7% | COLO 205 colon 66.3%

O=C(CNCCN1CCOCC1)N1c2cccc3cccc(c23)N(C(=O)CNCCN2CCOCC2)C1c1cn(-c2ccccc2)nc1-c1cccc([N+](=O)[O-])c1
inactive: NCI-H23 lung 95.8% | NCI-H226 lung 81.4% | NCI-H322M lung 97.6% | HOP-62 NSCLC 89.7% | NCI-H460 lung 96% | HOP-92 NSCLC 53.2% | NCI-H522 lung 75.3% | A549/ATCC NSCLC 82.3% | COLO 205 colon 52.8%

CSc1nc2sc3cccc(Cl)c3n2c(=N)c1C#N
inactive: NCI-H23 lung 90.5% | NCI-H226 lung 93.5% | NCI-H322M lung 99.8% | HOP-62 NSCLC 97% | NCI-H460 lung 102% | HOP-92 NSCLC 82.4% | NCI-H522 lung 78.9% | A549/ATCC NSCLC 100% | COLO 205 colon 56.1%

c1ccc(-c2cn3c(ccc4ccccc43)n2)cc1
inactive: NCI-H23 lung 70.5% | NCI-H226 lung 79% | NCI-H322M lung 77.5% | HOP-62 NSCLC 68.4% | NCI-H460 lung 20.6% | HOP-92 NSCLC 65.6% | NCI-H522 lung 44.5% | A549/ATCC NSCLC 47.1% | 786-0 renal 81.7% | COLO 205 colon 41.9%
